Assay [1] can be described thus: qHTS assay to identify small molecule agonists of H2AX (AID 1224845; active = well fitted activation curve with a large enough effect in the signal ratio in the repeat runs, not every such curve was filed as active; the % refers to the signal ratio). The gist of the method:
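Wild-type CHO-K1 cells plated overnight, then exposed 3 hr at 37C to compounds at 15 concentrations (0.76% DMSO). Lysed, then HTRF anti-pH2AX(S139)-cryptate/anti-H2AX-d2 detection after 24 hr at room temperature; emissions 665 and 620 nm.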

A short description of assay [2]: qHTS assay to identify small molecule agonists of the hypoxia (HIF-1) signaling pathway (AID 1224846; active = well fitted activation curve with a large enough effect in the signal ratio in the repeat runs, not every such curve was filed as active; the % refers to the signal ratio). Put shortly:
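Hypoxia-pathway activation was scored as increased beta-lactamase from an HRE-controlled reporter in ME-180 cells; plated at 2,000 cells per well with 0.5% dialyzed FBS, they were exposed 17 hrs to compounds and then given CCF4-AM.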
(In general: In qHTS, concentration-response curves come from the screen itself.)

Assay [3] can be described thus: qHTS assay to identify small molecule agonists of H2AX - cell viability counter screen (AID 1224847; calls by dose curve; also: nearly all actives have a fitted effect of over 30% in size; also: potency is read from the fitted curve at half-maximal effect; as to activity change, negative = cytotoxicity: top concentration of the series differs between compounds). The gist of the method:
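Cells plated first: CHO-K1, 1000 per well in 10% FBS medium, incubated overnight at 37C. Then 15-point compound titration added (final DMSO 0.76%) for 3 hr. Finally CellTiter-Glo added and luminescence read.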

Assay [4] is described as follows: qHTS RealTime-Glo MT Cell Viability Assay in HepG2 cells - 24 hour (AID 1224867). Also: nearly all actives have a fitted effect of over 50% in size. Put shortly:
(§1)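 Luminescence read-out: viable HepG2 cells reduce a prosubstrate to a NanoLuc substrate, giving a signal proportional to live cell number. Reads taken at 0, 8, 16, 24, 32 and 40 h of compound exposure at 37 C.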

A short description of assay [5]: qHTS RealTime-Glo MT Cell Viability Assay in HEK293 cells - 32 hour (AID 1224868). Also: nearly all actives have a fitted effect of over 50% in size. Also: potency is read from the fitted curve at half-maximal effect. As to activity change, negative = cytotoxic: top concentration of the series differs between compounds. The gist of the method: (§2)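 Nonlytic real-time viability readout: viable cells convert prosubstrate to NanoLuc substrate, giving luminescence proportional to live cell number. HEK293, 600 cells/well, compound added after 5 h, continuous culture at 37 C.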
The nature of assay [6]: A CellTox Green Cytotoxicity Assay to monitor cytotoxicity in HEK293 cells - 0 hour (AID 1224869). Also: nearly all actives have a fitted effect of over 50% in size. The gist of the method: (§3)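 Seeding of HEK293 cells together with cytotoxicity dye preceded a 5 h incubation at 37 C/5% CO2. Test compounds in DMSO were then added and fluorescence monitored across 40 h.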
A short description of assay [7]: qHTS RealTime-Glo MT Cell Viability Assay in HepG2 cells - 40 hour (AID 1224870). Also: nearly all actives have a fitted effect of over 50% in size. Also: potency is read from the fitted curve at half-maximal effect. Put shortly: (§4)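 HepG2 cells mixed with RealTime-Glo MT reagents (NanoLuc plus cell-permeant prosubstrate) were seeded at 600 cells/well, incubated 5 h at 37 C/5% CO2, then pinned with compounds in DMSO; nonlytic luminescence tracked viability during 40 h treatment.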
Assay [8] is described as follows: A CellTox Green Cytotoxicity Assay to monitor cytotoxicity in HEK293 cells - 40 hour (AID 1224871). Also: nearly all actives have a fitted effect of over 45% in size. Also: potency is read from the fitted curve at half-maximal effect. The gist of the method: as §3
Assay [9] is described as follows: qHTS RealTime-Glo MT Cell Viability Assay in HepG2 cells - 8 hour (AID 1224873). Also: nearly all actives have a fitted effect of over 55% in size. The gist of the method: as §4
Assay [10] is described as follows: qHTS RealTime-Glo MT Cell Viability Assay in HEK293 cells - 40 hour (AID 1224874). Also: nearly all actives have a fitted effect of over 50% in size. Also: potency is read from the fitted curve at half-maximal effect. To be noted: RealTime-Glo luminescence; max response: active compounds read low. The gist of the method: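 Tox21 screen in HEK293 using RealTime-Glo MT chemistry, with cells and reagent co-dispensed. Luminescence proportional to viable cell number was captured at intervals during 40 h compound exposure at 37 C.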

Assay [11] in a line: A CellTox Green Cytotoxicity Assay to monitor cytotoxicity in HEK293 cells - 24 hour (AID 1224875). Also: nearly all actives have a fitted effect of over 45% in size. Put shortly: as §3
Assay [12] can be described thus: qHTS RealTime-Glo MT Cell Viability Assay in HepG2 cells - 32 hour (AID 1224877). Also: nearly all actives have a fitted effect of over 55% in size. Put shortly: as §1
Assay [13] is described as follows: A CellTox Green Cytotoxicity Assay to monitor cytotoxicity in HepG2 cells - 24 hour (AID 1224878). Also: nearly all actives have a fitted effect of over 45% in size. The gist of the method: (§5)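 Nonlytic assay: viable cells exclude the dye, so fluorescence scales with cell death. HepG2 at 600 cells/well, compounds added after 5 h, signal read across 40 h.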
Assay [14] in a line: A CellTox Green Cytotoxicity Assay to monitor cytotoxicity in HepG2 cells - 40 hour (AID 1224879). Also: nearly all actives have a fitted effect of over 40% in size. Also: potency is read from the fitted curve at half-maximal effect. The gist of the method: as §5
Assay [15] in a line: qHTS assay to identify small molecule antagonists of the estrogen related receptor (ERR) signaling pathway from Tox21 library (AID 1224848). Also: nearly all actives have a fitted effect of over 50% in size. Also: potency is read from the fitted curve at half-maximal effect. The gist of the method: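 Screening used an ERR reporter line supplied by NTP, exposed for 18 h at 37 C to library compounds delivered in DMSO. Signal was luciferase luminescence developed with ONE-Glo at room temperature for 30 min.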

Assay [16] can be described thus: qHTS assay to identify small molecule agonists of the estrogen related receptor (ERR) signaling pathway from Tox21 library (AID 1224849; calls by dose curve; also: nearly all actives have a fitted effect of over 15% in size). The settings on record: ERR reporter cell line, ONE-Glo luciferase, 18 h; at 92.4 µM (top of the series) unless noted. The gist of the method:
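Six hours post-seeding at 37 C/5% CO2, ERR cells receive DMSO-solubilised compounds; after 18 h at 37 C, ONE-Glo reagent is applied and luminescence recorded.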

The nature of assay [17]: A CellTox Green Cytotoxicity Assay to monitor cytotoxicity in HepG2 cells - 16 hour (AID 1224876). Also: nearly all actives have a fitted effect of over 45% in size. Also: potency is read from the fitted curve at half-maximal effect. Put shortly:
as §5

Assay [18] in a line: qHTS assay to identify small molecule agonists of the hypoxia (HIF-1) signaling pathway - cell viability counter screen (AID 1224844; calls by dose curve; also: nearly all actives have a fitted effect of over 50% in size; also: potency is read from the fitted curve at half-maximal effect). Put shortly: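 Multiplexed with the HRE beta-lactamase assay, this viability read used CellTiter-Glo luminescence (30 min, RT) on HRE-bla ME-180 cells treated 17 hrs with compounds in 0.5% dialyzed FBS medium.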
Assay [19] is described as follows: qHTS RealTime-Glo MT Cell Viability Assay in HEK293 cells - 16 hour (AID 1224872). Also: nearly all actives have a fitted effect of over 50% in size. Also: potency is read from the fitted curve at half-maximal effect. As to activity change, negative = cytotoxicity: top concentration of the series differs between compounds. Put shortly: as §2

Data on 7 molecules can be found in PubChem BioAssay (Tox21).

Values without a mark were called inactive. Records with an inconclusive call do not appear. The source made the active and inactive calls. Unless noted, calls follow the shape of the dose curve; as a rule, active = well fitted curve in the direction sought with a large enough effect in the repeat runs; inconclusive = weak or mixed curves; inactive = no such curve, though single readings can be large; an effect the other way counts as inactive or inconclusive.
% is scaled to controls: 0 for no effect and ±100 for the full control effect.

As for `CCCCCCCCOC(=O)c1ccc(C(=O)OCCCCCCCC)c(C(=O)OCCCCCCCC)c1`, the Potency result in assay [1], in assay [3], in [4], in assay [5], in [6] and in [7] was “inactive” throughout. Besides, the Potency result in [8], in assay [9], in assay [11], in assay [12], in [13] and in assay [14] was “inactive” each time. Also, the call in assay [2] was inactive. Moreover, in [10], the max response is -3.25%.

In the case of `Cl/C=C\C[N+]12CN3CN(CN(C3)C1)C2`, the outcome in [2] was inactive. Moreover, the Potency result in assay [3], in assay [15], in assay [4], in assay [6], in assay [7] and in assay [8] was “inactive” throughout. The Potency entry in [11], in [17], in assay [12], in assay [13] and in assay [14] was “inactive” each time. In [16], the activity change, positive = activation is -0.401%.

Turning to `C/C(=C\c1ccccc1)[N+](=O)[O-]`, the Potency is 38.9 µM (active) in assay [18]; 24.3 µM (active) in assay [15]; 21.9 µM (active) in assay [7]; 9.77 µM (active) in [8]; 11 µM (active) in [10]. In assay [2], the outcome was inactive. Further, the activity change, positive = activation in assay [16] is -68.3%. Besides, the Potency entry in assay [6], in assay [11] and in assay [17] was “inactive” each time.

Turning to `CO[C@@H]1[C@H](OC(=O)NC(=O)CCl)CC[C@]2(CO2)[C@H]1[C@@]1(C)O[C@@H]1CC=C(C)C`, the activation (H2AX phosphorylation) in assay [1] was 1.5% [at 31.6 µM]. In addition, the activation in assay [2] is -0.119% [at 15.8 µM]. Further, the activity change, negative = cytotoxicity was 2.72% [at 31.6 µM] in [3], 0.578% [at 15.8 µM] in assay [4] and 13.2% [at 15.8 µM] in [19]. Besides, the activity, negative = inhibition in [15] was -8.28% [at 19 µM]. Further, in assay [16], the activity change, positive = activation is -4.67% [at 19 µM]. The values for the activity change, negative = cytotoxic in assay [5] and in assay [12] were 8.14% [at 15.8 µM] and 1.26% [at 15.8 µM], respectively. Further, the figures for the cytotoxicity in assay [6] and in assay [13] were -3.97% [at 15.8 µM] and -1.01% [at 15.8 µM], respectively. Further, the cytotoxicity increase in [8] was -0.615% [at 15.8 µM]; in assay [17] it was -3.75% [at 15.8 µM]; in assay [14], -2% [at 15.8 µM]. Besides, the max response in [10] was 1.55%. The activity change in assay [11] is -10.2% [at 15.8 µM, active compounds read high].

For the molecule `COC(=O)C(Br)CBr` (configuration not stated), the Potency result in assay [1], in [3], in assay [15], in assay [4], in assay [5] and in assay [6] was “inactive” in each case. Further, the Potency entry in [7], in assay [8], in [9], in [11], in assay [12] and in [13] was “inactive” each time. In addition, in assay [14], the Potency result was “inactive”. The activity change, positive = activation in [16] was -11.9%. Moreover, in [10], the max response was -3.92%.

In the case of `O=S(=O)(O)C(F)(F)C(F)(F)C(F)(F)C(F)(F)F`, the Potency result in [18], in assay [6], in assay [7], in [8], in assay [9] and in assay [11] was “inactive” each time. In addition, the Potency result in [12], in [13] and in assay [14] was “inactive” in each case. The molecule was called inactive in [2].

`CC1(C)CCC(Cc2ccc(Cl)cc2)C1(O)Cn1cncn1` (configuration not stated): the molecule was called inactive in [2]. For the same molecule, the Potency is 101 µM (active) in [3]; 30.6 µM (active) in assay [15]; 24.5 µM (active) in assay [5]; 24.5 µM (active) in assay [19]; 24.5 µM (active) in assay [10]; 54.9 µM (active) in assay [17]. Moreover, the Potency in [14] is 54.9 µM (active). Further, the activity change, positive = activation in assay [16] is -53.4%. Moreover, the Potency entry in [4], in [6], in [7], in assay [11] and in assay [12] was “inactive” throughout.
